Assay results: PubChem BioAssay (NCI)
This is part of a sample that, as a whole, favours compounds with a hit. Of some 83,000 tested, about 20% had one in any assay.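 Cell lines were cultured in 96-well plates, exposed to a single compound concentration, and assessed for percent growth 48 hours later.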 The source made the active and inactive calls. Rule for the calls: active = growth percent below 10; inactive = the rest. *1 amine or outer side, *2 acyl side, *3 side chain or, on linkers, in order; H or OH if unused. Where a SMILES comes first, the peptide text is derived from it. [ ]: non-standard residue; d: D form. The star is where a group is joined. X5 = CCC(=O)CC1CC(C)CC(C(=O)[*:2])N1[*:1]; X4 = CCCCCCCCC(C)C(=O)*; Aib = CC(C)(N)C(=O)O; X6 = CC(CN(C)CCO)N*

How the values were obtained:
Experiment in all cases: NCI-60 one-dose screen, 48 h (100 = growth as untreated, 0 = no growth, -100 = all killed)
Conditions in all cases: 10 µM unless noted
SR leukemia = test system: SR leukemia
RPMI-8226 leukemia = test system: RPMI-8226 leukemia
OVCAR-8 ovarian = test system: OVCAR-8 ovarian
OVCAR-5 ovarian = test system: OVCAR-5 ovarian
OVCAR-4 ovarian = test system: OVCAR-4 ovarian
IGROV1 ovarian = test system: IGROV1 ovarian
OVCAR-3 ovarian = test system: OVCAR-3 ovarian
HS 578T breast = test system: HS 578T breast
NCI/ADR-RES ovarian = test system: NCI/ADR-RES ovarian
SK-OV-3 ovarian = test system: SK-OV-3 ovarian

Measured: growth

CC(=O)N1CC(=O)NC1=S
inactive: SR leukemia 91.8% | RPMI-8226 leukemia 101% | OVCAR-8 ovarian 103% | OVCAR-5 ovarian 97.1% | OVCAR-4 ovarian 96.5% | IGROV1 ovarian 105% | OVCAR-3 ovarian 110% | HS 578T breast 102% | NCI/ADR-RES ovarian 104%

Cc1oc2c(C)c3oc(=O)cc(C)c3cc2c1CCl
inactive: RPMI-8226 leukemia 54.4% | OVCAR-8 ovarian 87.1% | OVCAR-5 ovarian 77.3% | SK-OV-3 ovarian 89.1% | IGROV1 ovarian 94.3% | OVCAR-3 ovarian 61.6% | HS 578T breast 77.6% | NCI/ADR-RES ovarian 83.7%
active: SR leukemia -10%

CC(C)c1ccc(C(=O)OC2CCCC2)cc1
inactive: SR leukemia 105% | RPMI-8226 leukemia 98.3% | OVCAR-8 ovarian 113% | OVCAR-5 ovarian 101% | OVCAR-4 ovarian 106% | SK-OV-3 ovarian 107% | IGROV1 ovarian 103% | OVCAR-3 ovarian 99.3% | HS 578T breast 101% | NCI/ADR-RES ovarian 99.9%

O=C1C=CC(O)=CC1=P(c1ccccc1)(c1ccccc1)c1ccccc1
inactive: SR leukemia 78.8% | RPMI-8226 leukemia 74.2% | OVCAR-8 ovarian 92.4% | OVCAR-5 ovarian 74.7% | OVCAR-4 ovarian 94% | SK-OV-3 ovarian 91.5% | OVCAR-3 ovarian 102% | HS 578T breast 83.2% | NCI/ADR-RES ovarian 102%

NC(=S)N/N=C/c1ncccc1O
active: OVCAR-5 ovarian -8.61% | IGROV1 ovarian -11.2% | NCI/ADR-RES ovarian -27.4%
inactive: SR leukemia 12.1% | RPMI-8226 leukemia 11.3% | OVCAR-4 ovarian 35.2% | SK-OV-3 ovarian 47.3% | OVCAR-3 ovarian 27.7%

O=C1/C(=C\c2ccc([N+](=O)[O-])cc2)CS(=O)(=O)C/C1=C/c1ccc([N+](=O)[O-])cc1
active: SR leukemia 0.134% | RPMI-8226 leukemia -19.4% | OVCAR-5 ovarian -99% | OVCAR-4 ovarian -90.2% | SK-OV-3 ovarian -43.3% | IGROV1 ovarian -82.4% | OVCAR-3 ovarian -90.1% | NCI/ADR-RES ovarian -80.4%

C=C(C(N)=O)C(N)C(=O)O (stereo not given)
inactive: SR leukemia 83.4% | OVCAR-8 ovarian 108% | OVCAR-5 ovarian 113% | OVCAR-4 ovarian 115% | SK-OV-3 ovarian 112% | IGROV1 ovarian 99.8% | OVCAR-3 ovarian 105% | HS 578T breast 114% | NCI/ADR-RES ovarian 112%

O=C(O)c1cc2c(s1)C(=O)c1sccc1C2=O
active: SR leukemia -12.3% | OVCAR-4 ovarian -6.65% | OVCAR-3 ovarian -18.6% | HS 578T breast -18.8%
inactive: RPMI-8226 leukemia 74.3% | OVCAR-5 ovarian 78.3% | SK-OV-3 ovarian 115% | IGROV1 ovarian 56.3% | NCI/ADR-RES ovarian 15.1%

COc1ccc(C(OCC2OC(n3ccc(NC(=O)c4ccccc4)nc3=O)C(O)C2O)(c2ccccc2)c2ccccc2)cc1 (stereo not given)
inactive: SR leukemia 12.4% | OVCAR-8 ovarian 29% | OVCAR-4 ovarian 25.9% | SK-OV-3 ovarian 75.1% | IGROV1 ovarian 33.7% | OVCAR-3 ovarian 45.6% | HS 578T breast 61.7% | NCI/ADR-RES ovarian 38.1%
active: RPMI-8226 leukemia 3.08%

COc1cc(/C=C/C(=O)CC(=O)/C=C/c2ccc(O)c(OC)c2)ccc1O
inactive: OVCAR-5 ovarian 61.1% | OVCAR-4 ovarian 65.8% | SK-OV-3 ovarian 75.3% | OVCAR-3 ovarian 37.3% | HS 578T breast 55.6% | NCI/ADR-RES ovarian 37.2%
active: SR leukemia -5.89% | RPMI-8226 leukemia -30.3%

N#Cc1c2ccccc2nc2ccccc12
inactive: SR leukemia 103% | RPMI-8226 leukemia 99.3% | OVCAR-8 ovarian 93.9% | OVCAR-4 ovarian 83.2% | SK-OV-3 ovarian 116% | IGROV1 ovarian 108% | OVCAR-3 ovarian 110% | HS 578T breast 103% | NCI/ADR-RES ovarian 100%

N#CC1c2ccccc2C=CN1C(=O)CCCl (stereo not given)
active: SR leukemia 5.98%
inactive: RPMI-8226 leukemia 24.3% | OVCAR-5 ovarian 108% | OVCAR-4 ovarian 108% | SK-OV-3 ovarian 97.2% | IGROV1 ovarian 95.3% | OVCAR-3 ovarian 91.4% | HS 578T breast 104% | NCI/ADR-RES ovarian 102%

Cc1ccc(NC2=CC(=O)C(=O)c3ccccc32)cc1
inactive: SR leukemia 25.9% | OVCAR-8 ovarian 25% | SK-OV-3 ovarian 79.9% | IGROV1 ovarian 17.6% | OVCAR-3 ovarian 13.7% | HS 578T breast 16.3% | NCI/ADR-RES ovarian 19.3%
active: OVCAR-5 ovarian -25.4% | OVCAR-4 ovarian -0.0623%

O=C(OC12CC3CC(CC(C3)C1)C2)c1ccc(NCc2cc(O)ccc2O)cc1
active: SR leukemia -19.4% | RPMI-8226 leukemia -36% | OVCAR-5 ovarian -63.4% | OVCAR-4 ovarian -85.5% | IGROV1 ovarian -81.4% | OVCAR-3 ovarian -90.3% | NCI/ADR-RES ovarian -79.1%
inactive: SK-OV-3 ovarian 45.7%

C/C=C/c1cc2c(c(=O)o1)C(=O)[C@@H](O)[C@H](C)O2
inactive: SR leukemia 11.9% | OVCAR-5 ovarian 87.5% | SK-OV-3 ovarian 109% | OVCAR-3 ovarian 47.5% | HS 578T breast 93.4% | NCI/ADR-RES ovarian 86%
active: RPMI-8226 leukemia -45.7% | OVCAR-4 ovarian -12.6% | IGROV1 ovarian -46.9%

CC(C)=CCCC(C)C1=C(O)C(=O)C(C)=CC1=O (stereo not given)
active: SR leukemia -12.4% | RPMI-8226 leukemia -34.2% | IGROV1 ovarian -75.7% | OVCAR-3 ovarian -12.5%
inactive: OVCAR-5 ovarian 97.4% | SK-OV-3 ovarian 97.8% | HS 578T breast 94.4% | NCI/ADR-RES ovarian 95%

C[C@@]1(CO)[C@H](O)CC[C@@]2(C)[C@H]1CC[C@H]1C[C@@H]3C[C@@]12CC[C@@]3(O)COC(=O)CN
inactive: SR leukemia 18.9% | RPMI-8226 leukemia 43% | OVCAR-5 ovarian 24.7% | OVCAR-4 ovarian 87.9% | SK-OV-3 ovarian 74.8% | IGROV1 ovarian 33.5% | OVCAR-3 ovarian 70.9% | NCI/ADR-RES ovarian 11.1%

Oc1cc(Cl)ccc1Cc1ccc(Cl)cc1O
inactive: SR leukemia 59.1% | RPMI-8226 leukemia 18.7% | OVCAR-8 ovarian 64.6% | OVCAR-4 ovarian 30.1% | SK-OV-3 ovarian 90.8% | IGROV1 ovarian 82.5% | OVCAR-3 ovarian 40.2%

CN1CCC(CN2c3ccccc3Sc3ccccc32)C1 (stereo not given)
inactive: SR leukemia 79.2% | RPMI-8226 leukemia 78.7% | OVCAR-5 ovarian 84.1% | OVCAR-4 ovarian 94.4% | SK-OV-3 ovarian 109% | OVCAR-3 ovarian 88.8% | HS 578T breast 86.1% | NCI/ADR-RES ovarian 85.8%

[Cl-].[Rh+3].c1ccc(-c2ccnc3c2ccc2c(-c4ccccc4)ccnc23)cc1.c1ccc(-c2ccnc3c2ccc2c(-c4ccccc4)ccnc23)cc1.c1ccc(-c2ccnc3c2ccc2c(-c4ccccc4)ccnc23)cc1
inactive: SR leukemia 89.4% | RPMI-8226 leukemia 91.1% | OVCAR-4 ovarian 84.8% | SK-OV-3 ovarian 77.9% | IGROV1 ovarian 66.5% | OVCAR-3 ovarian 69.8% | NCI/ADR-RES ovarian 95.7%
active: OVCAR-5 ovarian -2.79%

O=C1c2ccccc2C(=O)c2c(O)c(Cl)cc(O)c21
active: OVCAR-3 ovarian -17.9%
inactive: SR leukemia 62% | OVCAR-8 ovarian 58.2% | OVCAR-5 ovarian 92.6% | OVCAR-4 ovarian 84.3% | SK-OV-3 ovarian 99.5% | IGROV1 ovarian 81.1% | HS 578T breast 106% | NCI/ADR-RES ovarian 93.7%

Clc1ccc(Cc2nc3ccccc3s2)cc1
inactive: SR leukemia 84.4% | RPMI-8226 leukemia 101% | OVCAR-8 ovarian 102% | OVCAR-4 ovarian 91% | SK-OV-3 ovarian 128% | IGROV1 ovarian 91.7% | OVCAR-3 ovarian 98.1% | HS 578T breast 100% | NCI/ADR-RES ovarian 94.9%

O=C(/C(Cl)=N/O)c1ccc(-c2ccccc2)cc1
inactive: OVCAR-8 ovarian 97.8% | OVCAR-5 ovarian 109% | OVCAR-4 ovarian 112% | SK-OV-3 ovarian 99.5% | IGROV1 ovarian 71.8% | OVCAR-3 ovarian 72.3% | HS 578T breast 110% | NCI/ADR-RES ovarian 99.9%
active: SR leukemia -24%

COc1ccc(/C=C2/C(=O)ON=C2C)cc1
inactive: SR leukemia 115% | RPMI-8226 leukemia 99.1% | OVCAR-8 ovarian 105% | OVCAR-4 ovarian 115% | SK-OV-3 ovarian 100% | IGROV1 ovarian 115% | OVCAR-3 ovarian 111% | HS 578T breast 102% | NCI/ADR-RES ovarian 115%

CCCCCCCCC(C)C(=O)N1CCCC1C(=O)N1C(CC(=O)CC)CC(C)CC1C(=O)NC(C)C(=O)NC(C)(C)C(=O)NC(C)(C)C(=O)NC(C(=O)NC(C)C(=O)NC(C)(C)C(=O)NC(C)(C)C(=O)NC(C)CN(C)CCO)C(C)CC (stereo not given) (X4-P[X5]A[Aib][Aib]IA[Aib][Aib]-X6; configuration not given here)
active: SR leukemia -44.2% | RPMI-8226 leukemia -42.5% | OVCAR-5 ovarian -82.2% | OVCAR-4 ovarian -12.9% | SK-OV-3 ovarian -23.8% | IGROV1 ovarian -60.3% | OVCAR-3 ovarian -54.6% | NCI/ADR-RES ovarian -36.9%

CCN(CC)CC(O)CNc1ccc(NCC2CO2)c2c1C(=O)c1ccccc1C2=O (stereo not given)
inactive: SK-OV-3 ovarian 22.5%
active: SR leukemia -4.42% | RPMI-8226 leukemia -40.8% | OVCAR-5 ovarian -4.14% | IGROV1 ovarian -59.1% | OVCAR-3 ovarian -1.52% | HS 578T breast -40.4% | NCI/ADR-RES ovarian -1.62%

Nc1ccc(C(=O)/C=C/c2ccccc2)cc1
inactive: SR leukemia 46.9% | OVCAR-8 ovarian 102% | OVCAR-5 ovarian 113% | OVCAR-4 ovarian 105% | SK-OV-3 ovarian 110% | IGROV1 ovarian 90.4% | OVCAR-3 ovarian 75.2% | HS 578T breast 106% | NCI/ADR-RES ovarian 101%

O=C(/C=C/C(Cl)(Cl)Cl)Nc1ccc(Cl)cc1
active: IGROV1 ovarian -76.5%
inactive: SR leukemia 40.1% | RPMI-8226 leukemia 75.3% | OVCAR-5 ovarian 93.7% | OVCAR-4 ovarian 115% | SK-OV-3 ovarian 110% | OVCAR-3 ovarian 119% | HS 578T breast 105% | NCI/ADR-RES ovarian 95.5%

Cc1ccc2cccc(OC(=O)Nc3cccc(C(F)(F)F)c3)c2n1
inactive: SR leukemia 36.9% | OVCAR-8 ovarian 53.5% | OVCAR-5 ovarian 83.7% | OVCAR-4 ovarian 73% | SK-OV-3 ovarian 108% | IGROV1 ovarian 58.2% | OVCAR-3 ovarian 32.3% | HS 578T breast 100% | NCI/ADR-RES ovarian 58.9%
